# An excerpt weighted towards active compounds, which were near 10% of everything screened.
# JMJD2A Tudor inh: qHTS Assay for Inhibitors of JMJD2A-Tudor Domain. AlphaScreen JMJD2A-Tudor / H3K4me3 peptide binding. Potency, µM (top dose mostly 114 µM), for the others: top-dose activity change, negative = inhibition, most hits filed as inhibitors. AID 504339, 2011. 390,000 compounds, 4.4% hits; note: potency is the fitted concentration of half-maximal effect; % is set by controls: 0 for no effect and ±100 for the full control effect; nearly all actives have a fitted effect of over 50% in size
# Target sequence (O75164 whole entry, looked up, the tested form may be a part): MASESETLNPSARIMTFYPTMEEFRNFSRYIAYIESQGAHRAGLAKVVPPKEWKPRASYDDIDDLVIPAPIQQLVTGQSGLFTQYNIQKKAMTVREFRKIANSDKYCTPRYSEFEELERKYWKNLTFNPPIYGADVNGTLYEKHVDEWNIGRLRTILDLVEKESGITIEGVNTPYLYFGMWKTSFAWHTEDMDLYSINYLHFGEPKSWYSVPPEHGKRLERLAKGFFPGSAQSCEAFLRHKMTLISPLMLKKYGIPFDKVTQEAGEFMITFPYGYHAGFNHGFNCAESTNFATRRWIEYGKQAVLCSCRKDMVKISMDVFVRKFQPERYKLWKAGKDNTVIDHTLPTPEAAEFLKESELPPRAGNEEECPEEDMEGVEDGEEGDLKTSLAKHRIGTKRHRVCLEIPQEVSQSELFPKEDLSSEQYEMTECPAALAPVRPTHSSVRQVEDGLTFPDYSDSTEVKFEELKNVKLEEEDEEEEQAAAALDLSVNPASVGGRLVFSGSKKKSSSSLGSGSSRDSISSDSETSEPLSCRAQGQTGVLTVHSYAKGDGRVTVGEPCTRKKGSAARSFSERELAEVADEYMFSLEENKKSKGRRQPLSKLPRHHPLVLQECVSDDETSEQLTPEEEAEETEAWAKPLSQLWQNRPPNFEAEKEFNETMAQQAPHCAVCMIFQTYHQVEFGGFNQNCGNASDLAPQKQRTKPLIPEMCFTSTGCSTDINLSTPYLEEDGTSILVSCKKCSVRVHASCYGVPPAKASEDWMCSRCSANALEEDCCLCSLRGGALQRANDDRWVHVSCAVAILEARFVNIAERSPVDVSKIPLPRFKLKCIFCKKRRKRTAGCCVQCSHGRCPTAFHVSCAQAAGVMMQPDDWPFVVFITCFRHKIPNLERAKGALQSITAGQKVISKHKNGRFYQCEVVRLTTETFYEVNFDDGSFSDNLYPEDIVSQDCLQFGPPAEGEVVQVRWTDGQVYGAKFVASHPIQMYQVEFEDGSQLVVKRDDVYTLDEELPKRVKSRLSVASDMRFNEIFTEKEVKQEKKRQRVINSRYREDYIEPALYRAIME
# Six1-Eya2 blk: qHTS Assay for Inhibitors of the Six1/Eya2 Interaction; AlphaScreen GST-Six1/His-Eya2 binding, biochemical; stronger effect = lower value; activity change, % (no concentration beside the values); 360,000 compounds, 0.56% hits; Homeobox protein SIX1 (Homo sapiens) + Protein phosphatase EYA2 (Homo sapiens), …; in the data active = activity change below about -65%; inconclusive = mostly about -30% to -63%; note: % is set by controls: 0 for no effect and ±100 for the full control effect
#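 GST-Six1 + His-Eya2 (5X stock: 250/500 nM); Tris pH 8.0, 300 mM NaCl, 0.05% BSA, 0.02% Tween 20; GSH donor/Ni acceptor beads; 1 h 37 °C dark; AlphaScreen readout.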
# HP1b chromo inh: HTS for Inhibitors of HP1-beta Chromodomain Interactions with Methylated Histone Tails; Potency, µM (highest dose often 114 µM), for inactives: at the top dose activity change, negative = inhibition, actives largely listed as inhibitors; Chromobox protein homolog 1 (Homo sapiens), P83916; 390,000 compounds, 0.56% hits; AlphaScreen HP1-beta / biotin-H3K9me3 peptide binding; note: potency is the fitted concentration of half-maximal effect; nearly all actives have a fitted effect of over 70% in size
#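 AlphaScreen: HP1-beta (50 nM) preformed 30 min with biotin-H3(1-18)K9me3 peptide (50 nM) in PBS pH 7.4, 0.01% Tween-20. Compound added for 30 min at RT, then streptavidin donor/nickel chelate acceptor beads (10 ug/mL) for 30 min.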
# CtBP-E1A blk: qHTS Assay for Inhibitors of the CtBP/E1A Interaction | CtBP / adenovirus E1A interaction (AlphaScreen) | AlphaScreen GST-E1A/His-CtBP binding, 1536-well; stronger effect = lower value | activity change, % (test concentration not listed) | 340,000 compounds, 0.49% hits; in the data active = activity change below about -65%; inconclusive = mostly about -30% to -63%; note: % is set by controls: 0 for no effect and ±100 for the full control effect
#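 Steps: dispense buffer (Tris pH 8.0, NaCl 300 mM, TCEP 1 mM, BSA, Tween 20); add 5X protein mix (GST-E1A, His-CtBP, 125 nM each); pin 23 nL compound; 2 h at 37 °C, dark; add 5X beads (50 ug/mL); 1 h; read.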
# G9a block: qHTS Assay for Inhibitors of Histone Lysine Methyltransferase G9a. Histone-lysine N-methyltransferase EHMT2 (Homo sapiens), Q96KQ7. G9a H3K9 monomethylation, AlphaScreen, 2 h. Potency, µM (highest dose often 102 µM), for inactives: at the top dose activity, negative = inhibition, most hits filed as inhibitors. 350,000 compounds, 8.8% hits; note: potency is the fitted concentration of half-maximal effect; % is set by controls: 0 for no effect and ±100 for the full control effect; nearly all actives have a fitted effect of over 75% in size
#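 AlphaScreen read-out: biotin-H3K9 peptide (500 nM) methylation by 20 nM enzyme with 20 uM SAM, 2 h at room temperature after 15 min compound preincubation; anti-monomethyl H3K9 antibody plus donor/acceptor beads, 10 min dark.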
# BAZ2B inh: qHTS Assay for Inhibitors of BAZ2B. Bromodomain adjacent to zinc finger domain protein 2B (Homo sapiens), Q9UIF8. AlphaScreen BAZ2B-H3K14Ac peptide displacement. Potency, µM (titrated, usually from 114 µM), without a hit: at the highest dose activity change, negative = inhibition, usual class: inhibitors. 360,000 compounds, 4.4% hits; note: potency is the fitted concentration of half-maximal effect; % is set by controls: 0 for no effect and ±100 for the full control effect; nearly all actives have a fitted effect of over 60% in size
#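 AlphaScreen luminescence quantifies BAZ2B engagement of H3K14Ac peptide; the protein and biotinylated peptide are both at 50 nM final, buffer PBS pH 7.4 with 0.01% Tween-20, all steps at room temperature.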
# An asterisk follows results filed as active; ? = inconclusive; . = not tested or not shown; ! = not active in a repeat; [ ] = remark or other dose. Unless noted, calls come from the whole dose curve; as a rule, active = well fitted inhibition curve with a large enough effect; inconclusive = small, poorly fitted or top-dose-only effect; inactive = no such curve, though single readings can be large or run the other way.
SMILES,JMJD2A Tudor inh,Six1-Eya2 blk,HP1b chromo inh,CtBP-E1A blk,G9a block,BAZ2B inh
NC(C(=O)O)(c1ccc(P(=O)(O)O)cc1)C1CC1 (centres undefined),.,.,.,.,29%[59 µM],.
O=C(CNS(=O)(=O)c1ccc([N+](=O)[O-])cc1)N/N=C/c1ccc(O)cc1O,-21%,-73*,18%,?,17%,4%
CCC(Oc1ccccc1)C(=O)NCCCN1CCOCC1 (centres undefined),-18%,2,33%,6,.,2%
O=C(CSc1nnnn1-c1ccc(F)cc1)c1ccc(O)c(O)c1,?,14,-14%,0,?,45µM*
Cc1ccccc1S(=O)(=O)N1CCN(S(=O)(=O)c2ccc3c(c2)OCCO3)CC1,-8%,.,.,.,.,.
CSCCOC(=O)C1=C(C)NC(=O)NC1c1ccc2c(c1)OCO2 (centres undefined),-10%,-2,19%,4,.,-10%
O=C1/C(=C\c2ccc(O)c(O)c2)SC(=S)N1Cc1ccccc1,2.2µM*,?,10µM*,?,4µM*,8.9µM*
CC(C)(C)CC(=O)Nc1nnc2n1CCS2,-8%,.,14%[57 µM],.,38%[59 µM],-4%
COc1cc(/C=C/C(=O)O)cc(S(=O)(=O)Nc2ccc3nc(SC)sc3c2)c1OC,-14%,-2,14%,-1,40µM*,.
CCN(CC)S(=O)(=O)c1cccc(NC(=O)CN(C)Cc2cccc(OC)c2)c1,1.6µM*,13,22µM*,-23,-115%[12.7 µM],50µM*
CCOC(=O)C1=C(C)Nc2ccc(C)cc2S1,-25%,-19,?,-21,?,50µM*
OC(CNc1ccccc1)Cn1ccc2ccccc21 (centres undefined),4µM*,0,?,3,32µM*,35µM*
Nc1ccc(N2CCN(c3ccc(Cl)c(Cl)c3)CC2)cc1,45µM*,?,18µM*,?,?,14µM*
O=[N+]([O-])c1cc(CSC2=NCCN2)ccc1O,-11%[11.4 µM],-5,2%,-25,25µM*,?
COc1cccc2c1C(=N)c1c(O)c3c(c(O)c1C2=O)CC(O)(C(C)=O)CC3OC1CC(N)C(O)C(C)O1 (centres undefined),40µM*,?,?,?,.,.
O=C(O)c1cc(-c2ccco2)nn1-c1cccc(Cl)c1,56µM*,-10,-7%,0,18µM*,50µM*
O=C(CCNS(=O)(=O)c1ccccc1)Nc1ccccc1,10%,5,23%,7,.,0%
COc1ccc(NC(=O)NNc2cc(N3CCOCC3)nc(N3CCOCC3)n2)cc1,-10%,8,36%,.,0%,-14%
Cc1ccc(-n2c(O)c(C=Nc3ccccc3-c3n[nH]c(=S)[nH]c3=O)c3ccccc3c2=O)cc1C,50µM*,-27,-36%,-13,?,45µM*
NC(=NC1C2CC3CC(C2)CC1C3)Nc1ccc(I)cc1 (centres undefined),.,.,.,.,28µM*!,.
Cn1c2ccccc2c2cc(/C=N/NC(=O)c3cc(O)cc(O)c3)ccc21,56µM*,?,?,?,50µM*,35µM*
CC(=O)Nc1ccc(NS(=O)(=O)c2ccc(CN3C(=O)c4cccnc4C3=O)cc2)cc1,-10%,-3,35%,-18,12%,79µM*
O=P(O)(CCc1ccccn1)CN1CCOCC1,?,-8,2%,0,?,-6%
Cc1cc2c(cc1S(=O)(=O)CCC(=O)N1CCN(c3ccccc3)CC1)OCC(=O)N2,-3%,.,32%,.,-4%[59 µM],-16%
CC(C)C(N)C(=O)O (centres undefined),.,.,.,.,23%[59 µM],.
SMILES,JMJD2A Tudor inh,Six1-Eya2 blk,HP1b chromo inh,CtBP-E1A blk,G9a block,BAZ2B inh
COc1cc(OC)cc(C(=O)NC(=S)Nc2ccc(N3CCCC3)cc2)c1,?,-30,?,-7,10µM*,?
O=C(CNC(=O)c1cccnc1)N/N=C/c1ccc(O)cc1O,?,-72*,20%[57 µM],-86*,28%,?
CC1CN(Cc2ccccc2Cl)CC(C)O1 (centres undefined),4.5µM*,5,?,17,8.9µM*,32µM*
Cn1cc(S(=O)(=O)N2CCOCC2)cc1C(=O)Nc1cccc(Cl)c1,-18%,-1,22%,10,-30%,?
Cc1cccc(C(=O)Nc2cccc(OC(=O)c3cccc(C)c3)c2)c1,14%,11,40%,6,25%[12.7 µM],-13%
Fc1ccc(C2NCCn3cccc32)cc1 (centres undefined),-34%,-12,17%,-9,?,?
CCc1ccccc1NC(=O)c1cc(S(=O)(=O)N2CCc3ccccc32)ccc1F,-2%,.,51%,.,2%[59 µM],8%
Cn1cc(/C=C2/SC(=O)N(CC(=O)Nc3ccc4c(c3)OCO4)C2=O)c2ccccc21,-1%,0,13%,4,26%,-1%
O=C(N/N=C/c1ccoc1)c1ccccc1O,-19%,-10,3%,-1,-5%,?
COc1ccc(-c2csc(Nc3cc(C)ccn3)n2)cc1OC,?,-18,-36%,-17,40µM*,?
COCCNC(=O)C(C)OC(=O)C1=Cc2ccccc2OC1 (centres undefined),-9%,4,23%,.,.,0%
Cc1ccc(-c2nc(=S)c3c(n2CC2CCCO2)CC(C)(C)OC3)cc1 (centres undefined),-3%,4,18%,11,17%[12.7 µM],32%
CCCCN(C(=O)c1cccc(-n2cnnn2)c1)c1c(N)n(CCCC)c(=O)[nH]c1=O,.,0,.,0,.,.
O=C(Cn1ccn(-c2ccc(F)c(F)c2)c(=O)c1=O)c1ccc(F)cc1,-23%,.,-2%,.,-35%[59 µM],?
